The source made the active and inactive calls. The calls were made as follows: active = hit-call score of the fitted dose curve at least 0.9, where 1 is the maximum; inactive = score below 0.9.
Legend:
Conditions in all cases: mRNA level, 48 h; actives raise or lower the signal
[1] = read-out: Lipase C (LIPC), LIPC (gene 3990); test: LTEA_HepaRG_LIPC: Life Technologies and Expression Analysis (LTEA) Assay for Lipase C (LIPC) using HepaRG (AID 2283514)
How it was run: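 In this multiplexed gene-expression screen, human HepaRG cultures received test chemicals for 48 h across eight concentrations with 100 uM highest, in duplicate. Values reflect LIPC mRNA induction or suppression versus DMSO vehicle, from normalized qRT-PCR.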

[2] = read-out: Lipoprotein lipase (LPL), LPL (gene 4023); test: LTEA_HepaRG_LPL: Life Technologies and Expression Analysis (LTEA) Assay for Lipoprotein lipase (LPL) using HepaRG (AID 2283515)
How it was run: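 Concentration-response testing used half-log steps from 100 uM in 0.5% DMSO on human HepaRG cells, 48 h, duplicate wells. Phenobarbital 1 mM served as induction control; LPL mRNA was normalized to ACTB, GAPDH, POLR2A.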

[3] = read-out: MicroRNA 122 (MIR122), gene 406906; test: LTEA_HepaRG_MIR122: Life Technologies and Expression Analysis (LTEA) Assay for MicroRNA 122 (MIR122) using HepaRG (AID 2283516); also: the transcript read is the microRNA miR-122
How it was run: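 Expression measured by microfluidic qRT-PCR with three housekeeping genes for normalisation, after 48 h treatment of HepaRG cultures. Eight concentrations (top 100 uM, half-log steps, 0.5% DMSO vehicle) in duplicate; gain or loss fitted relative to vehicle.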

[4] = read-out: matrix metalloproteinase-10 (MMP10), MMP10 (gene 4319); test: LTEA_HepaRG_MMP10: Life Technologies and Expression Analysis (LTEA) Assay for matrix metalloproteinase-10 (MMP10) using HepaRG (AID 2283517)
How it was run: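 In differentiated HepaRG cultures kept in 0.5% DMSO, test chemicals act for 48 h over an eight-point range with a top dose of 100 uM. Expression is then quantified by TaqMan RT-PCR against ACTB, GAPDH and POLR2A.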

MYC, MYC (gene 4609) = test: LTEA_HepaRG_MYC: Life Technologies and Expression Analysis (LTEA) Assay for MYC using HepaRG (AID 2283518)
How it was run: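 Expression changes were scored by TaqMan qRT-PCR with ACTB, GAPDH and POLR2A normalization. Cultures in serum-free induction medium received duplicate 8-point concentration series, highest 100 uM, for 48 h; DMSO (0.5%) served as baseline.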

[5] = read-out: matrix metalloproteinase-3 (MMP3), MMP3 (gene 4314); test: LTEA_HepaRG_MMP3: Life Technologies and Expression Analysis (LTEA) Assay for matrix metalloproteinase-3 (MMP3) using HepaRG (AID 2283519)
How it was run: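 Human liver HepaRG cultures received chemicals (top concentration 100 uM, 0.5% DMSO) for 48 h in duplicate. MMP3 mRNA induction or loss was then assessed via TaqMan qRT-PCR with housekeeping-gene normalisation.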

[6] = read-out: Paternally Expressed 10 (PEG10), PEG10 (gene 23089); test: LTEA_HepaRG_PEG10: Life Technologies and Expression Analysis (LTEA) Assay for Paternally Expressed 10 (PEG10) using HepaRG (AID 2283520);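 as to AC50: differentiated HepaRG human liver cells in serum-free induction medium with 0.5% DMSO; PEG10 transcript by qRT-PCR normalised to ACTB GAPDH and POLR2A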
How it was run: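 PEG10 transcript measured by Fluidigm qRT-PCR, normalized to three housekeeping genes, in HepaRG cells treated 48 h (highest 100 uM, half-log steps, 0.5% DMSO vehicle). Cells plated 48 h before switching to serum-free induction medium.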

[7] = read-out: Nuclear factor NF-kappa-B p105 subunit (Homo sapiens) (UniProt P19838); test: LTEA_HepaRG_NFKB1: Life Technologies and Expression Analysis (LTEA) Assay for Nuclear Factor Kappa B Subunit 1 (NFKB1) using HepaRG (AID 2283521)
How it was run: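 HepaRG, 48 h exposure; 8-pt half-log series from 100 uM in 0.5% DMSO; duplicates. Readout: NFKB1 mRNA by qRT-PCR (Fluidigm arrays), housekeeping-normalized. Gain/loss fit vs DMSO baseline.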

[8] = read-out: Protein phosphatase 2A (PPP2R4), PTPA (gene 5524); test: LTEA_HepaRG_PPP2R4: Life Technologies and Expression Analysis (LTEA) Assay for Protein phosphatase 2A (PPP2R4) using HepaRG (AID 2283522)
How it was run: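 Expression was quantified by Fluidigm qRT-PCR normalised to three housekeeping genes after 48 h treatment. Human HepaRG cells received an 8-point series from 100 µM downward by half-logs, in duplicate with 0.5% DMSO vehicle and 1 mM phenobarbital as induction control.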

[9] = read-out: Phosphatase and tensin (PTEN), PTEN (gene 5728); test: LTEA_HepaRG_PTEN: Life Technologies and Expression Analysis (LTEA) Assay for Phosphatase and tensin (PTEN) using HepaRG (AID 2283523)
How it was run: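 Expression of PTEN is quantified in the human liver line HepaRG following two days of dosing (top concentration 100 uM, half-log dilutions, 0.5% DMSO). Values derive from bidirectional curve fitting relative to DMSO controls.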

[10] = read-out: solute carrier (SLC22A1), SLC22A1 (gene 6580); test: LTEA_HepaRG_SLC22A1: Life Technologies and Expression Analysis (LTEA) Assay for solute carrier (SLC22A1) using HepaRG (AID 2283524);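 as to AC50: differentiated human HepaRG liver cells in serum-free induction medium; TaqMan qRT-PCR normalized to ACTB GAPDH and POLR2A housekeeping genes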
How it was run: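 Transcript induction or suppression of SLC22A1 in human HepaRG cultures is scored after 48 h chemical treatment, with DMSO (0.5%) as baseline for bidirectional fitting. Concentrations span eight half-log points topping at 100 uM.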

[11] = read-out: NAD(P)H dehydrogenase [quinone] 1 (NQO1), NQO1 (gene 1728); test: LTEA_HepaRG_NQO1: Life Technologies and Expression Analysis (LTEA) Assay for NAD(P)H dehydrogenase [quinone] 1 (NQO1) using HepaRG (AID 2283526)
How it was run: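 NQO1 transcript induction or loss measured by TaqMan qRT-PCR, referenced to three housekeeping genes and fitted bidirectionally against 0.5% DMSO. HepaRG cultures exposed 48 h, duplicate, eight-point half-log series, top 100 uM.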

[12] = read-out: Nuclear factor erythroid 2-related factor 2 (Homo sapiens) (UniProt Q16236); test: LTEA_HepaRG_NFE2L2: Life Technologies and Expression Analysis (LTEA) Assay for Nuclear factor erythroid 2-related factor 2 (NFE2L2) Transcription Factor using HepaRG (AID 2283527)
How it was run: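 Human liver HepaRG line treated in duplicate for 48 h with an eight-point series topping at 100 uM. Gene expression of NFE2L2 by qRT-PCR, bidirectionally fitted against the vehicle control.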

[13] = read-out: succinate dehydrogenase complex iron sulfur subunit B (SDHB), SDHB (gene 6390); test: LTEA_HepaRG_SDHB: Life Technologies and Expression Analysis (LTEA) Assay for succinate dehydrogenase complex iron sulfur subunit B (SDHB) using HepaRG (AID 2283528)
How it was run: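 Readout is SDHB transcript level by qRT-PCR, normalised to three housekeeping genes and fitted bidirectionally against 0.5% DMSO vehicle. Human HepaRG cells were treated for 48 h at up to 100 uM.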

[14] = read-out: Signal transducer and activator of transcription 3 (Homo sapiens) (UniProt P40763); test: LTEA_HepaRG_STAT3: Life Technologies and Expression Analysis (LTEA) Assay for Signal transducer and activator of transcription (STAT3) using HepaRG (AID 2283529)
How it was run: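 In this transcriptional endpoint, HepaRG cultures receive test chemicals at up to 100 uM for 48 h, tested in duplicate. STAT3 mRNA is normalized to ACTB, GAPDH and POLR2A.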

[15] = read-out: solute carrier (SLCO1B1), SLCO1B1 (gene 10599); test: LTEA_HepaRG_SLCO1B1: Life Technologies and Expression Analysis (LTEA) Assay for solute carrier (SLCO1B1) using HepaRG (AID 2283530)
How it was run: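 Human HepaRG cultures treated for 48 h with an eight-concentration half-log series topping at 100 uM; SLCO1B1 measured by qRT-PCR and fitted bidirectionally relative to DMSO.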

[16] = read-out: sulfotransferase 2A1 (SULT2A1), SULT2A1 (gene 6822); test: LTEA_HepaRG_SULT2A1: Life Technologies and Expression Analysis (LTEA) Assay for sulfotransferase 2A1 (SULT2A1) using HepaRG (AID 2283531)
How it was run: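 Gene-expression endpoint in a human liver cell line: SULT2A1 mRNA change after 48 h chemical treatment, curves fitted in both directions relative to 0.5% DMSO vehicle. Concentrations spanned eight half-log steps from 100 uM.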

[17] = read-out: Transforming Growth Factor (TGFB1), TGFB1 (gene 7040); test: LTEA_HepaRG_TGFB1: Life Technologies and Expression Analysis (LTEA) Assay for Transforming Growth Factor (TGFB1) Transporter using HepaRG (AID 2283533)
How it was run: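 Eight-point concentration-response (max 100 uM, half-log) in HepaRG under serum-free induction conditions, 48 h. TGFB1 mRNA by qRT-PCR, housekeeping-normalized.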

[18] = read-out: Pyruvate Dehydrogenase Kinase 4 (PDK4), PDK4 (gene 5166); test: LTEA_HepaRG_PDK4: Life Technologies and Expression Analysis (LTEA) Assay for Pyruvate Dehydrogenase Kinase 4 (PDK4) using HepaRG (AID 2283525)
How it was run: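 Eight-point, half-log concentration series (max 100 uM, 0.5% DMSO) applied to differentiated HepaRG cells for 48 h in duplicate. Endpoint: PDK4 mRNA induction or repression by qRT-PCR against DMSO baseline.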

[19] = read-out: Transforming Growth Factor (TGFA), TGFA (gene 7039); test: LTEA_HepaRG_TGFA: Life Technologies and Expression Analysis (LTEA) Assay for Transforming Growth Factor (TGFA) using HepaRG (AID 2283532)
How it was run: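 Gene expression of TGFA was quantified by qRT-PCR after human HepaRG cells were treated for 48 h with test chemicals (eight concentrations, highest 100 uM, 0.5% DMSO). Activity in either direction was fitted relative to DMSO.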

Measured: AC50

Sequence of Nuclear factor erythroid 2-related factor 2 (Homo sapiens) (Q16236 whole entry, looked up): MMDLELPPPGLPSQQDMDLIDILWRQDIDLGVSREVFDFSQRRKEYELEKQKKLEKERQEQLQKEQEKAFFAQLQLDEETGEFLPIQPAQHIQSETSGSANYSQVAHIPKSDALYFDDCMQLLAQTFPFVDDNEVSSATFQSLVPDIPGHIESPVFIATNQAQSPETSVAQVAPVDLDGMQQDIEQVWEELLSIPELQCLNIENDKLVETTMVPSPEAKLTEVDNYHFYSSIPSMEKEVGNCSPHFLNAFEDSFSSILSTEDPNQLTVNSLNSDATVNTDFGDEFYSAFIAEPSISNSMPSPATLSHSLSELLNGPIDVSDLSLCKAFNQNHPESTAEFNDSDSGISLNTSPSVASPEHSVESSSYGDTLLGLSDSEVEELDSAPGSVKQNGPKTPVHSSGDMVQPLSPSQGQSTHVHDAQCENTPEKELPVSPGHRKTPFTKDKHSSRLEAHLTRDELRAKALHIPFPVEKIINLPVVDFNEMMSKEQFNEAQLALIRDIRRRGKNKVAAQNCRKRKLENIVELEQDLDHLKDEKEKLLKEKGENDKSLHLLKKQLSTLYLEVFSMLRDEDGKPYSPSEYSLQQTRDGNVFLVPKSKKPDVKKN
Sequence of Nuclear factor NF-kappa-B p105 subunit (Homo sapiens) (P19838 whole entry, looked up): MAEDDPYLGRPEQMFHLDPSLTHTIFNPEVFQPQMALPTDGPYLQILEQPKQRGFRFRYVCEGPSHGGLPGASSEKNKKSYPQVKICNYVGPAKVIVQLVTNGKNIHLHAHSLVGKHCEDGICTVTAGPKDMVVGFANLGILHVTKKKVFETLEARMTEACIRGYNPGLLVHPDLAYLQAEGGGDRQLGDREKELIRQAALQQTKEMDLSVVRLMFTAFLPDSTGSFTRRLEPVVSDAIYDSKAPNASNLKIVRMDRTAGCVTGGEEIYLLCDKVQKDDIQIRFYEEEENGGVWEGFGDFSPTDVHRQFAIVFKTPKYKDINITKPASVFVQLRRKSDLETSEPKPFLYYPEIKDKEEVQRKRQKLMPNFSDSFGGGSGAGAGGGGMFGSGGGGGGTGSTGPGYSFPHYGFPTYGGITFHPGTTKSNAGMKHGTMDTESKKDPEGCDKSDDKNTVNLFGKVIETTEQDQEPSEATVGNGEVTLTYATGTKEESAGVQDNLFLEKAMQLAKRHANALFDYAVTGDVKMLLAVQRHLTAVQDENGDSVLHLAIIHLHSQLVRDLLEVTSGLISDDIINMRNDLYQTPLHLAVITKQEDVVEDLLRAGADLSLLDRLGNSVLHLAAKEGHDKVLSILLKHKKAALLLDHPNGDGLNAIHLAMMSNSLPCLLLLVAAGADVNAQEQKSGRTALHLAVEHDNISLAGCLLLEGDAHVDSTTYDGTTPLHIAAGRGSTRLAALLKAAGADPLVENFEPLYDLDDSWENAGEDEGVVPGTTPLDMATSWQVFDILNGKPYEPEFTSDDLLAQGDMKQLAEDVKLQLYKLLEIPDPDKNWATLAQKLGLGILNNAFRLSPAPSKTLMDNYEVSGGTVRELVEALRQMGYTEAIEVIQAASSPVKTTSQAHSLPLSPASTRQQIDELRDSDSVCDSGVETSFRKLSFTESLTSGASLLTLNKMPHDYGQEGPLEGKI
Sequence of Signal transducer and activator of transcription 3 (Homo sapiens) (P40763 whole entry, looked up): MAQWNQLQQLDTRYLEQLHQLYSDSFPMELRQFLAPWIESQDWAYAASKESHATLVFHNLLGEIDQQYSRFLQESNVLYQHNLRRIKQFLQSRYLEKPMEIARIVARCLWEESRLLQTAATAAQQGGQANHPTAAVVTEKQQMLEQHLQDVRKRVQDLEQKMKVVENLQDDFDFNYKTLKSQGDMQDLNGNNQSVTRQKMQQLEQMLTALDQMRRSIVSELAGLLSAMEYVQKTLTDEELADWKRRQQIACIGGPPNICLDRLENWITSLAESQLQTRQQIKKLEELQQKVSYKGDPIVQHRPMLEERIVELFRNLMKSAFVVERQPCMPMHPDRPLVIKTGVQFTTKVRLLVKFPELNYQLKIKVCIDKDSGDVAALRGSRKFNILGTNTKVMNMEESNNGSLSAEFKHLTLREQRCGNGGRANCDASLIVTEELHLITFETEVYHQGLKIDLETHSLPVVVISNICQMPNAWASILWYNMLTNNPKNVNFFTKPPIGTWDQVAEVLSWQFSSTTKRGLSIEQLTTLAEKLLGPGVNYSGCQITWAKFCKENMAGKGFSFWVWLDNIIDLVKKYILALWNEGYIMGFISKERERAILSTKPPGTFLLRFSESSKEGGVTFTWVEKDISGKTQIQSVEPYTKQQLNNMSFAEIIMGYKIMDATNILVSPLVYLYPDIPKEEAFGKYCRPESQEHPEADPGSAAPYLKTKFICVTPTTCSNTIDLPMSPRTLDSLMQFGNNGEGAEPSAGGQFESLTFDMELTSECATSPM

CCOC(=O)COc1cc(-c2nn(C)c(OC(F)F)c2Cl)c(F)cc1Cl
inactive: [1] | [2] | [3] | [4] | MYC, MYC (gene 4609) | [5] | [6] | [7] | [8] | [9] | [10] | [11] | [12] | [13] | [14] | [15] | [16] | [17]

O=[N+]([O-])c1cc(C(F)(F)F)c(Cl)c([N+](=O)[O-])c1Nc1ncc(C(F)(F)F)cc1Cl
inactive: MYC, MYC (gene 4609) | [7] | [11] | [12] | [13] | [14] | [19]
active: [2] 74.1 µM | [3] 15.8 µM | [4] 24.8 µM | [5] 25 µM | [6] 49.2 µM | [8] 65.2 µM | [9] 59.8 µM | [10] 17.8 µM | [18] 34 µM | [15] 23.4 µM | [16] 50 µM | [17] 79.7 µM

CCNc1nc(Cl)nc(NC(C)(C)C#N)n1
inactive: [1] | [2] | [3] | [4] | MYC, MYC (gene 4609) | [5] | [8] | [9] | [10] | [18] | [11] | [12] | [13] | [14] | [15] | [16] | [17]
active: [6] 26.5 µM

Nc1c(Cl)cc([N+](=O)[O-])cc1Cl
inactive: [4] | [5] | [11] | [12] | [19] | [17]
active: [2] 15.5 µM | [3] 50 µM | MYC, MYC (gene 4609) 12.3 µM | [6] 36.7 µM | [7] 12.2 µM | [8] 50 µM | [9] 4.24 µM | [10] 60.8 µM | [18] 50 µM | [13] 50 µM | [14] 25 µM | [15] 50 µM | [16] 50 µM

C=C(C)[C@H]1Cc2c(ccc3c2O[C@@H]2COc4cc(OC)c(OC)cc4[C@@H]2C3=O)O1
active: [1] 12.7 µM | [2] 2.16 µM | [3] 1.32 µM | [4] 17.7 µM | MYC, MYC (gene 4609) 6.64 µM | [5] 14.3 µM | [6] 0.173 µM | [8] 50 µM | [10] 1.95 µM | [12] 7.62 µM | [13] 0.358 µM | [15] 12.3 µM | [16] 13.2 µM | [19] 7.78 µM
inactive: [7] | [9] | [11] | [14] | [17]

CC(COc1ccc(Oc2ccccc2)cc1)Oc1ccccn1 (stereo unspecified)
active: [10] 12.1 µM
inactive: [1] | [2] | [3] | [4] | MYC, MYC (gene 4609) | [5] | [6] | [7] | [8] | [9] | [11] | [12] | [13] | [14] | [15] | [16] | [17]

CCOP(=S)(Oc1cnc(C(C)(C)C)nc1)OC(C)C (stereo unspecified)
inactive: [2] | [3] | [4] | MYC, MYC (gene 4609) | [5] | [7] | [8] | [9] | [10] | [11] | [12] | [13] | [14] | [15] | [16] | [19] | [17]
active: [1] 18.8 µM | [6] 13.3 µM | [18] 1.35 µM
